This is a sample that favours compounds with a hit; in the whole collection about 5.9% have one here.
rCAG binder – r(CAG) repeat RNA binding; TO-PRO-1 dye displacement fluorescence; inhibition, % at 3 µM; AID 651821; hit rate 1.3% among 370,000;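 active means inhibition above the plate cutoff, the mean of all test compounds on that plate plus 3 SD, cut at about 35% in these data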;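 further: 0% = DMSO alone and 100% = 100 µM mitoxantrone as full dye displacement; higher means more dye released from RNA so lower well fluorescence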
ABHD5-PLIN5 inh – blocks binding of human ABHD5 to perilipin-5; hit rate 0.78% among 360,000; Split G. princeps luciferase complementation, luminescence, 4 h; Q00G26+Q8WTS1; inhibition, % at 4 µM;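 active means inhibition above the mean inhibition across every tested compound plus 3 SD, cut at about 22% in these data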;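 further: 0% = DMSO only wells and the 100% control is not disclosed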
ALR inh – inhibitors of human sulfhydryl oxidase ALR. P55789. purified ALR, DTT oxidation, H2O2 HRP-luminol luminescence. inhibition, % (concentration not given with the values). hit rate 3.8% among 290,000. AID 485317;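 active means mean replicate inhibition above about 79%, with every replicate also reaching it, limit read from the data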
PRMT1 FP inh – blocks human protein arginine methyltransferase 1 | Q99873 | recombinant PRMT1, activity-based probe fluorescence polarization | inhibition, % at 2.79 µM | hit rate 1.3% among 370,000 | AID 652257;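 active means inhibition above about 21% made by adding two undisclosed values, limit read from the data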
Rtt109 HAT inh – blocks Candida albicans Rtt109/Vps75 acetyltransferase activity. purified Rtt109/Vps75, ThioGlo CoA-SH fluorescence, 4 h. hit rate 0.16% among 330,000. inhibition, % at 34.9 µM. Q5AAJ8;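 active means inhibition of at least 50% in every replicate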
Target sequence (Q5AAJ8 whole entry, looked up): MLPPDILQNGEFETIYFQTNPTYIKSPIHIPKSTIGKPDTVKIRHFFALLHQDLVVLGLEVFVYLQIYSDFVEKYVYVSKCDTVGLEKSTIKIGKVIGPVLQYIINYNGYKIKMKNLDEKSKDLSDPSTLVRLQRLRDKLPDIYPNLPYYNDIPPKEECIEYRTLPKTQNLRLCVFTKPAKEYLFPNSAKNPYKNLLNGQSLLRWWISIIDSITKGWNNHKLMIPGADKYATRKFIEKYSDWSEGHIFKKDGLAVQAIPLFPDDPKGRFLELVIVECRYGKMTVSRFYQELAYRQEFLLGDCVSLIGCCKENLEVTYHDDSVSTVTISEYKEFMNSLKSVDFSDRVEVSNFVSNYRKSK
LANA-H2B inh – blocks KSHV LANA binding to histone H2A/H2B. cell-free LANA-H2A/H2B peptide, fluorescence polarization. inhibition, % (concentration not given with the values). hit rate 0.6% among 320,000; in the data active means inhibition mostly above about 10%, no sharp cut-off; inactive means mostly below about 6.7%
* marks the source's active call; other numbers are inactive results; ? = inconclusive; nt = no result shown; + = active, no number.

SMILES | rCAG binder | ABHD5-PLIN5 inh | ALR inh | PRMT1 FP inh | Rtt109 HAT inh | LANA-H2B inh
COc1cc(-n2c(-c3ccccc3)n[nH]c2=S)c(OC)cc1Cl | 16.2 | -7.0 | 78.9* | 2.9 | 11.3 | -3.6
O=C(C1CCCN(Cc2ccc(Br)cc2)C1)N1CCCCC1 (centres undefined) | -2.2 | -0.2 | 89.5* | -2.8 | -1.0 | -1.5
N=c1c(C(=O)NCc2ccccc2)cc2c(=O)n3ccccc3nc2n1Cc1ccco1 | 9.3 | 26.3* | ? | 0.2 | -36.2 | -2.0
COc1ccc(NC2CCCN(C(=O)CN3CCOC3=O)C2)cc1 (centres undefined) | 0.3 | -13.7 | 98.3* | 1.1 | -1.2 | -15.0
O=C(Nc1ccc(S(=O)(=O)Nc2ncccn2)cc1)C1=COCCO1 | 6.8 | -4.2 | 97.1* | 21.9* | 0.0 | 0.3
C=CCN1C(c2ccccc2)=CS/C1=C(/C#N)c1nnc(N2CCOCC2)n1-c1ccccc1 | -2.8 | -6.7 | 98.6* | 13.5 | nt | -0.3
Cc1cc(N2CCN(Cc3ccc4c(c3)OCO4)CC2)n2nc(C)nc2n1 | -0.1 | nt | nt | 3.3 | nt | nt
CCOC(=O)/C(=C\C=C1/Sc2cc(OCC)c(OCC)cc2N1CC)C(C)=O | -77.5 | -2.6 | 92.8* | -46.3 | 3.4 | -24.3
COc1ccc(NC(=O)n2nc(OC(=O)c3cccs3)cc2N)cc1 | 12.1 | 7.8 | nt | 24.3* | 9.9 | -8.0
Cc1ccc(OCCNC(=O)CCc2nc3sc4c(c3c(=O)[nH]2)CCCC4)cc1 | 3.2 | -0.9 | nt | 1.8 | -5.0 | 34.8*
O=C(/C=C/C(Cl)(Cl)Cl)Nc1ccc(Cl)cc1 | 2.1 | -3.3 | nt | 3.1 | -3.1 | nt
Cc1cc2cc(CNC(=O)c3cccs3)ccc2n1C | 7.8 | -0.6 | -16.2 | 5.8 | 2.8 | 78.2*
CC1CCC2C(C1)c1sc(=O)[nH]c1SC2(C)C (centres undefined) | -2.1 | -5.6 | 97.8* | 0.1 | 22.3 | 3.3
c1cc2c(cc1CNc1ccc(N3CCOCC3)cc1)OCO2 | 8.1 | -19.7 | 98.4* | 5.2 | -1.2 | 2.1
CC(=O)Nc1ccc(NC(=O)c2nc(S(=O)(=O)Cc3cccc(C)c3)ncc2Cl)cc1 | 7.0 | 65.6* | -7.9 | 32.0* | -3.9 | 0.9
O=C(c1ccccc1)c1ccc2c(c1)OCCOCCOCCOCCO2 | -7.9 | -0.7 | -5.2 | -5.1 | -0.2 | 1.6
CC1(C)CC(=O)C2=C(C1)c1c(ccc3ccccc13)NC2c1ccc(C(=O)O)cc1 (centres undefined) | 7.4 | 1.4 | -12.3 | -3.5 | 2.5 | 2.8
Cc1ccc(NC(=O)c2cccc(NC3=NC4CS(=O)(=O)CC4S3)c2)cc1C (centres undefined) | 3.9 | -2.9 | 8.8 | 5.2 | -12.3 | 24.3*
COc1cccc(CNc2nc3ccccc3n2CCN2CCCCC2)c1 | -0.4 | 1.6 | 98.7* | 0.1 | 1.2 | -0.9
CC(=O)Nc1ccc(Nc2ccccc2)cc1 | 0.2 | -8.3 | 98.8* | -4.2 | -2.8 | 1.4
Oc1ccc(C=Nc2ccccc2-c2nc3ccccc3[nH]2)c(O)c1 | 8.2 | 5.0 | 82.1* | 0.3 | 8.4 | 1.7
O=C(CSc1nccn1Cc1ccco1)Nc1cccc(F)c1 | -4.9 | 10.7 | -1.1 | 10.7 | 22.8 | -4.3
C=CCn1c(CSc2nnc(-c3ccccc3)n2C)n[nH]c1=S | 1.5 | -3.2 | 83.3* | -6.5 | 2.0 | 5.1
COc1cc(C(=O)Nc2ccc(C(F)(F)F)cc2)ccc1OCC(=O)N1CCOCC1 | -3.7 | 4.0 | nt | -0.9 | 1.8 | nt
COC(=O)[C@]12CCCCC=C1N(CCc1ccc(OC)c(OC)c1)C(=O)[C@H](CC(=O)N1CCN(C(=O)c3ccco3)CC1)C2 | 3.9 | 7.0 | nt | 3.5 | nt | nt
COc1ccc(CN(CC(O)COCc2ccccc2)S(=O)(=O)c2ccccc2Br)cc1OC (centres undefined) | 1.9 | 2.5 | nt | -2.7 | 2.2 | nt
CCN(CC)C(=O)CC[C@@H]1CC[C@]2(CCCN(Cc3ccc(Br)cc3)C2)O1 | -3.0 | nt | nt | 1.2 | nt | nt
O=c1cc(S(=O)(=O)Cc2ccccc2)[nH]c(=O)[nH]1 | 2.1 | 8.0 | nt | 6.0 | -10.1 | nt
O=C(NCCCn1ccnc1)/C(=C/c1ccc(Cl)cc1)NC(=O)c1ccccc1 | 0.9 | 7.4 | -4.0 | -1.8 | -6.1 | -3.5

Bioassay records from PubChem.
